Compounds with a hit are over-represented: about 2.5% of the library has one in this group of screens.
ULK1 primary: ULK1 kinase inhibitors, primary screen, biochemical, AlphaScreen. Serine/threonine-protein kinase ULK1 (Homo sapiens), O75385. AlphaScreen Atg13 phosphorylation by ULK1, luminescence. inhibition, % at 5.96 µM. 1.9% of 30,000 active; in the data active = inhibition above about 43%
ASK1 primary: ASK1 kinase inhibitors, primary screen, biochemical, AlphaScreen; AlphaScreen MKK6 phosphorylation by ASK1, luminescence; 0.99% of 22,000 active; inhibition, % at 7.44 µM; AID 1159602, 2016; Mitogen-activated protein kinase kinase kinase 5 (Homo sapiens), Q99683; in the data active = inhibition above about 35%
Target sequence (Q99683 whole entry, looked up): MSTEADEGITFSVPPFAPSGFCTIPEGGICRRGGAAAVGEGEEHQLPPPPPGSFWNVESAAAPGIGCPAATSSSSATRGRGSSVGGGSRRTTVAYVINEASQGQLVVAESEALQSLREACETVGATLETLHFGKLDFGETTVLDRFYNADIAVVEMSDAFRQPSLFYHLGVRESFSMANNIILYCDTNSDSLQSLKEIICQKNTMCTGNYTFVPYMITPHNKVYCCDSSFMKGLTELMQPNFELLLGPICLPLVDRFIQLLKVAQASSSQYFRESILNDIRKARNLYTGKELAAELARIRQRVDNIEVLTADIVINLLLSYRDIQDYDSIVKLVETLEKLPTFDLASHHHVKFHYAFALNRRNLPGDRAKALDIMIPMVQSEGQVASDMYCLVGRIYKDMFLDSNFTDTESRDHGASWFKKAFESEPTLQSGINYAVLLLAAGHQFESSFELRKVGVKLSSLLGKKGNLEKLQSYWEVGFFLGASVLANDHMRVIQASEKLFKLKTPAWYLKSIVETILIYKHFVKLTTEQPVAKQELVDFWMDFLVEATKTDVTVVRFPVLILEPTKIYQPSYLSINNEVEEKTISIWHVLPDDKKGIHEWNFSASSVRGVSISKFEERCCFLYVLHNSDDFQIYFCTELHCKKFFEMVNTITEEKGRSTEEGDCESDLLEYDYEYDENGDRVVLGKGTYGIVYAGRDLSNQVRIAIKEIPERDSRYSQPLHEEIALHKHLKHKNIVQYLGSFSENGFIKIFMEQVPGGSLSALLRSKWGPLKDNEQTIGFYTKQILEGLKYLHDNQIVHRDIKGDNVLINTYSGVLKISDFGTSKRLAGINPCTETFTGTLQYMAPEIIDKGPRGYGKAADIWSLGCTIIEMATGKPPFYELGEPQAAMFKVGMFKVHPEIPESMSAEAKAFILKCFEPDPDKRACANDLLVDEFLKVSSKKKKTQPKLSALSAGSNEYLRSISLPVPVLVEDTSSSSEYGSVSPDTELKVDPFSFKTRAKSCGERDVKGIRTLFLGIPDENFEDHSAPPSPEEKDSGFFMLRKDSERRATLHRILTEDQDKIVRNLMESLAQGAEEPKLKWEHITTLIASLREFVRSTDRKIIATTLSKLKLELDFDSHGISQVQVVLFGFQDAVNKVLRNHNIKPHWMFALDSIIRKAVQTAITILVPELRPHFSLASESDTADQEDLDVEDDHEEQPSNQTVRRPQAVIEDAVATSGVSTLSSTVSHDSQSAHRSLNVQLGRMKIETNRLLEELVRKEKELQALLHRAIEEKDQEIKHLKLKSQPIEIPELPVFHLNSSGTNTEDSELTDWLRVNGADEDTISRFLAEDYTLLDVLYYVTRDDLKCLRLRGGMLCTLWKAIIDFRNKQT
Hits are given with their value; - = inactive; . = no result shown.

SMILES | ULK1 primary | ASK1 primary
CNC(=O)c1ccnc(Nc2cc(Nc3ccccc3C(=O)NC)c(C(F)(F)F)cn2)c1 | 86.8 | -
Cc1[nH]ncc1-c1cc(F)cc(-c2ccnc(Nc3ccc(-n4cnc(C(F)(F)F)n4)cc3)n2)c1 | - | -
CC(C)n1cnc2c(NCc3cccc(C(F)(F)F)c3)nc(Nc3ccccc3)nc21 | - | -
CNC(=O)c1ncccc1Nc1cc(Nc2ccc3c(c2)NC(=O)C3)ncc1C(F)(F)F | - | -
Cc1cnc(Nc2ccc(N3CCOCC3)cc2)nc1NCc1cccnc1 | - | -
CN(C)CCNc1onc(-c2ccnc(Nc3ccc(N4CCOCC4)cc3)c2)c1-c1ccc(F)cc1 | - | -
CCC(=O)/C=C/n1c(=S)oc2ccccc21 | 48 | .
Cn1cc(-c2ccc3cnc(Nc4ccc(N5CCOCC5)cc4)nc3c2)cn1 | 84 | -
O=C(NCCN1CCOCC1)c1cccc(Nc2ncccn2)c1 | - | -
CC(=O)Nc1ccc(NC(=O)c2cccc(N3CCOCC3)c2)cc1 | - | -
Fc1cc(-c2ccnc(Nc3ccc(-n4ccnn4)cc3)n2)cc(N2CCOCC2)c1 | - | -
COc1ccc(CCNc2nc(-c3ccc(N4CCN(C)CC4)cc3)nc3c2ncn3C(C)C)cc1 | - | -
COCCNC(=O)c1ccc2cncc(-c3ccsc3)c2n1 | 53.2 | .
c1cc(-n2cnc3c(Nc4ccc(N5CCOCC5)cc4)nc(N4CCOCC4)nc32)cs1 | - | -
CCOc1nc2cccc(C(=O)OC(C)OC(=O)OC3CCCCC3)c2n1Cc1ccc(-c2ccccc2-c2nn[nH]n2)cc1 (configuration not stated) | 53 | .
Cc1nc(C)n(-c2ccc(Nc3nccc(-c4cncc(F)c4)n3)cc2)n1 | - | -
O=C(Nc1ccc(N2CCOCC2)cc1)c1cc(NCCCN2CCCC2=O)nc2ccccc12 | 51 | -
Cc1cc(NCc2ccccc2)nc(Nc2ccc(N3CCOCC3)cc2)n1 | - | -
NC(=O)c1ccccc1Nc1nc(Nc2ccc(N3CCCC3=O)cc2)ncc1Cl | 92.0 | -
c1ccc(Nc2nc(Nc3ccc(-n4ccnc4)cc3)nc3c2ncn3-c2ccsc2)cc1 | - | -
Cn1cc(-c2ccc3cnc(Nc4ccc(C(=O)N5CCOCC5)cc4)nc3c2)cn1 | 73 | -
c1ccc(CN2CCC(Nc3nc(Nc4ccc5ncccc5c4)nc4c3ncn4C3CCCCC3)CC2)cc1 | - | -
Cn1cc(-c2ccc3cnc(Nc4ccc(-n5cnc(-c6ccccn6)n5)cc4)nc3c2)cn1 | - | -
CS(=O)(=O)NC1CCC(Nc2cc(Nc3ccccc3C(N)=O)c(C(F)(F)F)cn2)CC1 (configuration not stated) | - | -
COc1ccc(-c2cc(NCCc3ccc(O)cc3)ncn2)cc1 | - | -
SMILES | ULK1 primary | ASK1 primary
Cc1cc(Nc2ccc(N3CCOCC3)cc2)nc(N2CCN(Cc3ccc4c(c3)OCO4)CC2)n1 | - | 42.5
Cc1cc(NCc2ccccc2)nc(-c2csc3ccccc23)n1 | - | -
N#Cc1ccccc1Nc1cc(NC(=O)Cc2ccc(F)cc2)ncc1C(F)(F)F | - | -
CNC(=O)c1ccccc1Nc1cc(Nc2cccc(C)n2)ncc1C(F)(F)F | 89.5 | -
CC(C)N(CCNC(=O)C1CCN(c2ccc(NCc3ccc4c(c3)OCO4)nn2)CC1)C(C)C | - | -
C[N+](C)(C)CCOC(c1ccccc1)c1ccccc1 | 82 | .
Cn1nccc1Nc1nc(NCc2cccc(C(F)(F)F)c2)c2ncn(C3CCCCC3)c2n1 | - | -
CN(C)S(=O)(=O)Nc1ccc(-c2ccnc(Nc3ccc(S(N)(=O)=O)cc3)n2)cc1 | 48 | -
CC(=O)Nc1ccc(Nc2nc(-c3cccc(N)c3)nc3c2ncn3Cc2ccc(C(F)(F)F)cc2)cc1 | - | -
CCCNc1nc(Nc2ccccc2)nc(N(CC)CC)n1 | - | -
CCCCC(CC)COC(=O)CC(C(=O)OCC(CC)CCCC)S(=O)(=O)O (configuration not stated) | 54 | .
COc1ccc(Nc2ncc(Cl)c(Nc3ccccc3-c3ccn(C)n3)n2)cc1 | - | -
COC1=C(N)C(=O)c2nc(-c3nc(C(=O)O)c(C)c(-c4ccc(OC)c(OC)c4O)c3N)ccc2C1=O | 83.7 | .
COc1ccc(-c2ncc(C(=O)NC3CC3)s2)cn1 | - | -
O=C(Nc1ccc2nc(-c3ccco3)c(-c3ccco3)nc2c1)N1CCCC1 | 67 | .
O=C(NCc1cccnc1)c1cccc(Nc2cnccn2)n1 | - | -
Cn1cc(-c2ccc3cnc(Nc4ccccc4)cc3c2)cn1 | 65.7 | -
O=C(NCc1ccccc1)c1ccc2cnc(Nc3ccc(-n4cnc(N5CCOCC5)n4)cc3)nc2c1 | - | -
COc1cc(Nc2nc(-c3ccc(C(=O)NC4CC4)cc3)ncc2C)cc(OC)c1OC | - | -
Cc1cnc(NC2CCC(O)CC2)nc1NC1CCN(Cc2ccccc2)CC1 (configuration not stated) | - | -
CC(C)N(CCNc1nc(-c2csc3ccccc23)nc2nc[nH]c12)C(C)C | - | -
O=C(Nc1ccc(N2CCOCC2)cc1)c1ccnc(NCc2ccc3c(c2)OCO3)c1 | 44.6 | -
COc1cc(Nc2nc(NCCO)c3[nH]cnc3n2)cc(OC)c1OC | 63.1 | -
Cc1cnc(Nc2ccc(-n3ccnc3)cc2)nc1N | - | -
CC(=O)Nc1ccc(Nc2cc(-c3c(C)nn(C)c3C)ncn2)cc1 | - | -
SMILES | ULK1 primary | ASK1 primary
N[C@@H](Cc1ccccc1)C(=O)N1CCC(Nc2ccc3[nH]ncc3c2)C1 (some centres not stated) | - | -
CNC(=O)c1ccccc1Nc1cc(Nc2ccc3c(c2)CC(=O)N3C)ncc1C(F)(F)F | 84 | -
CNC(=O)c1ccc2cnc(Nc3ccc(-n4cnc(N5CCOCC5)n4)cc3)nc2c1 | 50 | -
Cn1c(Nc2cccc(C(=O)NCc3cccnc3)n2)nc2ccccc21 | - | -
NC(=O)c1ccc(-c2cc(NC3CC3)nc(N)n2)cc1 | - | -
CCN(CC)c1nc(NC2CC2)nc(N2CCC(N3CCOCC3)CC2)n1 | - | -
COc1ccc(-c2ncc(C)c(NCc3cccc(C(F)(F)F)c3)n2)cn1 | - | -
Cc1ccc(-c2cccc3cnc(Nc4cccc(C(=O)N5CCN(C)CC5)c4)nc23)cn1 | 62 | -
CCn1cc(-c2ccc3cnc(Nc4ccc(-n5cnc(N6CCOCC6)n5)cc4)nc3c2Cl)cn1 | 78 | -
FC(F)(F)c1ccc(Nc2nc(Nc3ccc(N4CCOCC4)cc3)c3[nH]cnc3n2)cc1 | - | -
c1cc(-c2ccc3nonc3c2)nc(Nc2ccc(N3CCOCC3)cc2)n1 | - | -
Cc1cc(NC2CC2)nc(Nc2ccc(N3CCOCC3)cc2)n1 | - | -
Cn1cc(-c2ccc3cnc(Nc4ccc(-n5cnc(N6CCOCC6)n5)cc4)nc3c2Cl)cn1 | 47.4 | -
O=C(NCCN1CCOCC1)c1cccc(-n2ncc3cc(Nc4ccccc4F)ccc32)c1 | - | -
COc1ccc2c(c1)CC(C(=O)Nc1ccc(-c3cn[nH]c3N)cc1)NC2 (configuration not stated) | - | -

Screening results from PubChem.
